Unmarked numbers belong to inactive results. Calls of active or inactive are those of the source.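 How the source made its calls, unless noted: active means mean inhibition above 46.68%, the untreated control wells mean plus 3 SD; inactive means the rest.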
Experiments:
[1] = biological target: Nuclear receptor coactivator 3 (Homo sapiens) (UniProt Q9Y6Q9); test: SRC3 coactivator transcriptional activity inhibitors, confirmation, cell-based, luminescence, quadruplicate (AID 588792;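 active means mean inhibition over 43.08%, the solvent-only control mean plus 3 SD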;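 further: 0% = DMSO treated cells and 100% = gossypol at 36 µM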); settings: HEK293 GAL4-SRC3 luciferase reporter, at 3.6 µM, active compounds read high
Sequence of Nuclear receptor coactivator 3 (Homo sapiens) (Q9Y6Q9 whole entry, looked up, the tested form may be a part): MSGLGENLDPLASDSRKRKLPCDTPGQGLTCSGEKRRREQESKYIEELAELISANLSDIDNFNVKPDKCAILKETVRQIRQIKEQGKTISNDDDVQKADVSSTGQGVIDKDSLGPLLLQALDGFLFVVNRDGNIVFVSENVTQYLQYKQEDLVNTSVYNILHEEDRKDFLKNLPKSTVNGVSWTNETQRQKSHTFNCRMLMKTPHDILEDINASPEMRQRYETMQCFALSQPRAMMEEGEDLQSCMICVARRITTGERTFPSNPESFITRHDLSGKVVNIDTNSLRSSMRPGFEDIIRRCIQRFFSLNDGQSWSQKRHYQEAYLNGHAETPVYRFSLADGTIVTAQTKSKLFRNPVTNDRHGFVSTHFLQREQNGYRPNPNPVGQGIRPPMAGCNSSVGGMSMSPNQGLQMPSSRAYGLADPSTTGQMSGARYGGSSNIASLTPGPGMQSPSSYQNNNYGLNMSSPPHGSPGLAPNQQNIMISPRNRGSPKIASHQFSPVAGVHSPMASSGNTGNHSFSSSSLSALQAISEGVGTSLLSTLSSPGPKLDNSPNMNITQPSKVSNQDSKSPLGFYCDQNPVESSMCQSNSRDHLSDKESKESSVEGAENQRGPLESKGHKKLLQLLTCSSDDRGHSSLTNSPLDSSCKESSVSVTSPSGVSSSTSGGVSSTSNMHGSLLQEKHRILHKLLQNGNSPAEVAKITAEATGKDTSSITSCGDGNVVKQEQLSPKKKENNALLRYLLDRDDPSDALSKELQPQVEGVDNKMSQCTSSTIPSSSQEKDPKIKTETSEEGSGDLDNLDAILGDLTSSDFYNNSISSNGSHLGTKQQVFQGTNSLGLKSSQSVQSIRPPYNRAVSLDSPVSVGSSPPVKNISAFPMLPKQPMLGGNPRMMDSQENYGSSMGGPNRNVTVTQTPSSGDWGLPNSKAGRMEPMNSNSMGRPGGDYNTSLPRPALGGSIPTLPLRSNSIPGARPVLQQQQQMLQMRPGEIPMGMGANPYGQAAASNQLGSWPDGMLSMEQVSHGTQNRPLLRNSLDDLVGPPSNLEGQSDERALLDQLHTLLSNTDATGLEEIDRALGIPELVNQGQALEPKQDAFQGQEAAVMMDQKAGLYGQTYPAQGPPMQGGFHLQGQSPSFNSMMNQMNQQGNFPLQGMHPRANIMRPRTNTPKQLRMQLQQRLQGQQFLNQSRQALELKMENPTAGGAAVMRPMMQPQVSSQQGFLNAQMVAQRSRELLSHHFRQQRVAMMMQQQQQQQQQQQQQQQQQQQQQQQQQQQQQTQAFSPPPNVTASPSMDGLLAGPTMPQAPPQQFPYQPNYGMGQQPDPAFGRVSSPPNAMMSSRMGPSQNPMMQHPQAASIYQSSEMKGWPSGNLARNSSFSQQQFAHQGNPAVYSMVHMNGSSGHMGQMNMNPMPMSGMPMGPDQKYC

[2] = tested on: transactivating tegument protein VP16 (Human herpesvirus 1), Gal4-VP16 luciferase reporter; test: VP16 transactivation inhibitors, counter-screen for SRC3 inhibitor project, cell-based, luminescence, high throughput (AID 588794; in the data active means inhibition above about 30%); settings: mammalian cells, VP16-driven luciferase reporter luminescence; at 3.6 µM; active compounds read high
[3] = biological target: Nuclear receptor coactivator 1 (Homo sapiens) (UniProt Q15788); test: SRC1 coactivator transcriptional activity inhibitors, confirmation, cell-based, luminescence, quadruplicate (AID 588820); settings: HEK293 GAL4-SRC1 luciferase reporter, at 3.6 µM, active compounds read high;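 further: 0% = DMSO wells and 100% = gossypol 36 µM treated wells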
Sequence of Nuclear receptor coactivator 1 (Homo sapiens) (Q15788 whole entry, looked up, the tested form may be a part): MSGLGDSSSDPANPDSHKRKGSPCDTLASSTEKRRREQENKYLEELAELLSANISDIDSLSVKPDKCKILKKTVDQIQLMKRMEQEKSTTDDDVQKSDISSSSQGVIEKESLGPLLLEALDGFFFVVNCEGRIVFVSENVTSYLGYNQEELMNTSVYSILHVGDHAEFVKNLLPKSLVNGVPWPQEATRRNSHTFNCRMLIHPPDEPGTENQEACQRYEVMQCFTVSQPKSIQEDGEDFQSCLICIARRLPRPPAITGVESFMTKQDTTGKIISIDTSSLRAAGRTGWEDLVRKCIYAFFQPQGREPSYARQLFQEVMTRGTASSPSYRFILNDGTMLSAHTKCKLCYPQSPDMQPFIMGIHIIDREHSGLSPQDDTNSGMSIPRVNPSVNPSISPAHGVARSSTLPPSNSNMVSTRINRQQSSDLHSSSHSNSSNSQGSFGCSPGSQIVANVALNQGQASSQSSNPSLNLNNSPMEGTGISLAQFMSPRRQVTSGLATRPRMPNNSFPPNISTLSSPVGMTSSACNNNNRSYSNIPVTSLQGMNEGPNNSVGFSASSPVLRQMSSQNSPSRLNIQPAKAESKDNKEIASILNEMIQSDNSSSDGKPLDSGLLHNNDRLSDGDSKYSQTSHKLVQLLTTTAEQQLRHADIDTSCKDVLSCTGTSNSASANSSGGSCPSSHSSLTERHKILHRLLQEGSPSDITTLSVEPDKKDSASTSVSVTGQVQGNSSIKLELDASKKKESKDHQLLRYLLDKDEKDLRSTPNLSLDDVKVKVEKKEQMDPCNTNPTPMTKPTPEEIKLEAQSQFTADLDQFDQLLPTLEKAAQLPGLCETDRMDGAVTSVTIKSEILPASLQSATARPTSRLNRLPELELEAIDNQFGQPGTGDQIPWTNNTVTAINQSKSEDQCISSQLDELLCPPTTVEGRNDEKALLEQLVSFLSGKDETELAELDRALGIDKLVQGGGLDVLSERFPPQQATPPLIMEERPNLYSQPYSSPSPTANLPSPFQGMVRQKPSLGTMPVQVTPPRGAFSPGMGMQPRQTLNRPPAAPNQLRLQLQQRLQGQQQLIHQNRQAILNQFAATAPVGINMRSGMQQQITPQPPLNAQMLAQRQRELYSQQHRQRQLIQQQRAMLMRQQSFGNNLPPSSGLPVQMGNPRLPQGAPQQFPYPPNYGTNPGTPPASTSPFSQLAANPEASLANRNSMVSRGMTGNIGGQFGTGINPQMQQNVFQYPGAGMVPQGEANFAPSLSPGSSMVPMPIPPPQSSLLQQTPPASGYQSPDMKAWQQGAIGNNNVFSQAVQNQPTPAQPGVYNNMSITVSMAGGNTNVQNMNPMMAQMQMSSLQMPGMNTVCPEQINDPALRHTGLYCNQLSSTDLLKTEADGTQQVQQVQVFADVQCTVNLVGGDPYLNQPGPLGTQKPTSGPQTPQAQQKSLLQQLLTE

[4] = VP16 transactivation inhibitors, counter-screen for SRC1 inhibitor project, cell-based, luminescence, high throughput (AID 588824; in the data active means inhibition above about 25%); settings: cell-based VP16 transactivation luciferase luminescence; at 3.6 µM; active compounds read high
[5] = tested on: transactivating tegument protein VP16 (Human herpesvirus 1); test: VP16 transactivation reporter inhibitors, counter-screen for SRC2 inhibitor project, cell-based, luminescence, single concentration (AID 652007; in the data active means inhibition above about 36%); settings: cell-based VP16 transactivation luciferase reporter, at 8.9 µM, active compounds read high
[6] = biological target: Nuclear receptor coactivator 2 (Homo sapiens) (UniProt Q15596); test: SRC2 coactivator transcriptional activity inhibitors, confirmation, cell-based, luminescence, HEK293, triplicate (AID 652008;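 active means mean inhibition above 46.5%, the solvent-only control mean plus 3 SD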;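 further: 0% = DMSO-treated cells and 100% = Gossypol at 36 µM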); settings: HEK293 GAL4-SRC2 luciferase reporter, at 8.9 µM, active compounds read high
Sequence of Nuclear receptor coactivator 2 (Homo sapiens) (Q15596 whole entry, looked up, the tested form may be a part): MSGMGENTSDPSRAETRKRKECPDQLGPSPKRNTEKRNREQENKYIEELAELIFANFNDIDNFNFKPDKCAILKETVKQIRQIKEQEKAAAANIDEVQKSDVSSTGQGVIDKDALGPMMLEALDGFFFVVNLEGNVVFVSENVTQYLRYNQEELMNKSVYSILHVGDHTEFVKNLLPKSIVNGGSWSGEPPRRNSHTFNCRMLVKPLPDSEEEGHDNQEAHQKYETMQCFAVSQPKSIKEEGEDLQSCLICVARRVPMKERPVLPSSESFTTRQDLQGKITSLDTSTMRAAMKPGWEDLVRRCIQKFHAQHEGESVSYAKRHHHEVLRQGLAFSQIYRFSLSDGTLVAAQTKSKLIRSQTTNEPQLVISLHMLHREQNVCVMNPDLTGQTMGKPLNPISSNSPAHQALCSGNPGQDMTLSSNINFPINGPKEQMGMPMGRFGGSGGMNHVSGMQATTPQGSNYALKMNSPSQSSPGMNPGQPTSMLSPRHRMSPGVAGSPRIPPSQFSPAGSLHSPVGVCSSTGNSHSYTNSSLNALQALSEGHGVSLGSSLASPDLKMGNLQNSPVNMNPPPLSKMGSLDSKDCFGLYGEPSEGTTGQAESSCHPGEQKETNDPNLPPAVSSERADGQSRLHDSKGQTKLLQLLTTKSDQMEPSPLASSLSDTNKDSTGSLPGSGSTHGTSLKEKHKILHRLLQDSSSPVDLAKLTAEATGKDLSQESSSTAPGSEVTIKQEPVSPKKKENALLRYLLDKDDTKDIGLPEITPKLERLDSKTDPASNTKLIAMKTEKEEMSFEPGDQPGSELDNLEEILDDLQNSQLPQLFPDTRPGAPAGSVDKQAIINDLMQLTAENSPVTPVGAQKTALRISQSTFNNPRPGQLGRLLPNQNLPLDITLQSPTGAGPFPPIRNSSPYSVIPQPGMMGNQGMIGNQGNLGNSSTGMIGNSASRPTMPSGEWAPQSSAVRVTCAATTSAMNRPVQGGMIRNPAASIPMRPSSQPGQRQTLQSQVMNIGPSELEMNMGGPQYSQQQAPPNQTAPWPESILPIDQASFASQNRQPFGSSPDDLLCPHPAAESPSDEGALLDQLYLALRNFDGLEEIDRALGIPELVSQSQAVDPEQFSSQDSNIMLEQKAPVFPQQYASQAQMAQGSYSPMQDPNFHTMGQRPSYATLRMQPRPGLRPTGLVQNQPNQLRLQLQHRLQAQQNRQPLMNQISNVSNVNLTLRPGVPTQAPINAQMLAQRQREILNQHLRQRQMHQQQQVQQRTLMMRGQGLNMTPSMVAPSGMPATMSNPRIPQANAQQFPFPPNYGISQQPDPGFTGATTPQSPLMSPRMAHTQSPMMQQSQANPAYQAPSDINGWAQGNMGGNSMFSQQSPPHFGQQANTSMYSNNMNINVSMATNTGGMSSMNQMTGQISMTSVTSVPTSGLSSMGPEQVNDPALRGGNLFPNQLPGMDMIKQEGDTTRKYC

## O=C(N/N=C/c1cc([N+](=O)[O-])ccc1O)NC12CC3CC(CC(C3)C1)C2
[1]
  inhibition: 19%
[2]
  inhibition: 15.1%
[3]
  inhibition: -3.01%
[4]
  inhibition: 10.3%
[5]
  inhibition: -0.05%
[6]
  inhibition: 42.3%

## Cc1ccccc1C(=O)N1CCN(c2ccc(NC(=O)c3ccc4c(c3)OCCO4)cc2)CC1
[1]
  inhibition: 25.7%
[2]
  inhibition: 43% (active)
[3]
  inhibition: 32.2%
[4]
  inhibition: 41.5% (active)
[5]
  inhibition: 34.3%
[6]
  inhibition: 45.5%

## Nc1ccc2c(c1)OC1(CCCC1)O2
[1]
  inhibition: 10.9%
[2]
  inhibition: 4.56%
[3]
  inhibition: -18.7%
[4]
  inhibition: 15.4%
[5]
  inhibition: -13%
[6]
  inhibition: 45.4%

## CCc1ccn2cc(-c3cc(-c4ccccc4)no3)nc2c1
[1]
  inhibition: 2.16%
[2]
  inhibition: 7.18%
[3]
  inhibition: -92.4%
[4]
  inhibition: -4.46%
[5]
  inhibition: 36.5% (active)
[6]
  inhibition: 61.6% (active)

## Cc1c(C(C)NC(=O)c2cc(COc3cccc4cnccc34)on2)cnn1C (stereo not given)
[1]
  inhibition: 32.4%
[2]
  inhibition: 40.4% (active)
[3]
  inhibition: 38.3%
[4]
  inhibition: 33.8% (active)
[5]
  inhibition: 7.45%
[6]
  inhibition: 46.9% (active)

## COc1ccc(-c2[nH]ncc2-c2ccc3c(c2)OCCO3)c(O)c1
[1]
  inhibition: 74.4% (active)
[2]
  inhibition: 58.3% (active)
[3]
  inhibition: 72% (active)
[4]
  inhibition: 59.5% (active)
[5]
  inhibition: 11.7%
[6]
  inhibition: 47.5% (active)

## COC(=O)c1cccc2c1-c1ccccc1/C2=N/O
[1]
  inhibition: 50.9% (active)
[2]
  inhibition: 24.4%
[3]
  inhibition: 34.5%
[4]
  inhibition: 25.2%
[5]
  inhibition: 21.1%
[6]
  inhibition: 42.4%

## Cc1noc(/C=C/c2ccccn2)c1[N+](=O)[O-]
[1]
  inhibition: 54.6% (active)
[2]
  inhibition: 47.8% (active)
[3]
  inhibition: 48.4% (active)
[4]
  inhibition: 37% (active)
[5]
  inhibition: 25.9%
[6]
  inhibition: 29.3%

## CC1(C)Cc2c(ccc3ccccc23)C(=O)N1
[1]
  inhibition: 55.7% (active)
[2]
  inhibition: 37.2% (active)
[3]
  inhibition: 55% (active)
[4]
  inhibition: 23.7%
[5]
  inhibition: -22.7%
[6]
  inhibition: 32.1%

## Cc1ccc2nc(-c3ccccc3)cn2c1
[1]
  inhibition: 21.2%
[2]
  inhibition: -9.75%
[3]
  inhibition: -44.9%
[4]
  inhibition: -21.6%
[5]
  inhibition: 19.2%
[6]
  inhibition: 51.8% (active)

## C=CCOc1ccc(/C=C2\SC(=S)N(CCC(=O)O)C2=O)cc1
[1]
  inhibition: 32.8%
[2]
  inhibition: -27%
[3]
  inhibition: 35.5%
[4]
  inhibition: -38.4%
[5]
  inhibition: -24.5%
[6]
  inhibition: 91.5% (active)

## O=C(/C=C/c1ccccc1)CC(O)(c1ccccc1)C(F)(F)F (stereo not given)
[1]
  inhibition: 38.5%
[2]
  inhibition: 31% (active)
[3]
  inhibition: 12.9%
[4]
  inhibition: 45.9% (active)
[5]
  inhibition: 21.8%
[6]
  inhibition: 32.7%

## COCCn1c(C)cc(C2=NNC(=NC3CC3)SC2)c1C
[1]
  inhibition: 91.2% (active)
[2]
  inhibition: 87.2% (active)
[3]
  inhibition: 85.7% (active)
[4]
  inhibition: 86.1% (active)
[5]
  inhibition: 90.8% (active)
[6]
  inhibition: 96.7% (active)

## CCn1c(Oc2ccc(F)cc2)nc2c1c(=O)n(C)c(=O)n2C
[1]
  inhibition: 33.6%
[2]
  inhibition: 29.8% (active)
[3]
  inhibition: 39.9%
[4]
  inhibition: 23.5%
[5]
  inhibition: 2.83%
[6]
  inhibition: 30.9%

## CCc1ccc(-c2nc(CSCC(=O)NCc3ccco3)c(C)o2)cc1
[1]
  inhibition: 33.8%
[2]
  inhibition: 27.9%
[3]
  inhibition: 33.9%
[4]
  inhibition: 24.5%
[5]
  inhibition: 41.4% (active)
[6]
  inhibition: 70.5% (active)

## O=[N+]([O-])c1ccc2ncnc(N3CCN(Cc4ccc5c(c4)OCO5)CC3)c2c1
[1]
  inhibition: 74.2% (active)
[2]
  inhibition: 53.2% (active)
[3]
  inhibition: 64.4% (active)
[4]
  inhibition: 64.9% (active)
[5]
  inhibition: 8.73%
[6]
  inhibition: 54.2% (active)

## CC(C)(C)C(=O)Nc1ccc(N=Nc2ccccc2)cc1
[1]
  inhibition: 69.1% (active)
[2]
  inhibition: 28.6%
[3]
  inhibition: -19.6%
[4]
  inhibition: -23.9%
[5]
  inhibition: 54.7% (active)
[6]
  inhibition: 66% (active)

## Cc1ccc(C(=O)Nc2cnc3ccccc3c2)cc1
[1]
  inhibition: 44.4% (active)
[2]
  inhibition: 9.25%
[3]
  inhibition: -70.2%
[4]
  inhibition: 23.4%
[5]
  inhibition: 50.7% (active)
[6]
  inhibition: 84.9% (active)

## COc1ccc(-n2c(C)c(C(C)=O)c3cc(O)ccc32)cc1
[1]
  inhibition: 76.1% (active)
[2]
  inhibition: 55.6% (active)
[3]
  inhibition: 64.1% (active)
[4]
  inhibition: 56.6% (active)
[5]
  inhibition: -5.76%
[6]
  inhibition: 54% (active)

## Cc1csc(SCC(=O)c2cc(C)n(Cc3cccs3)c2C)n1
[1]
  inhibition: 9.06%
[2]
  inhibition: -12.3%
[3]
  inhibition: -81.8%
[4]
  inhibition: -42.6%
[5]
  inhibition: -28.2%
[6]
  inhibition: 31.4%
